Compound activity from PubChem BioAssay.
KCNH2 WT inh = blocks the wildtype human KCNH2 potassium channel. Q12809. U2OS, BacMam KCNH2, thallium flux FluxOr; stronger effect = lower value. activity change, % at 1.84 µM. 340,000 tested, 0.37% active;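 active means maximum activity change below -70%; inconclusive means maximum activity change between -70% and -50%; inactive means maximum activity change above -50%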
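U2OS cells were transduced with wild-type KCNH2 virus (2.03 x 10^8 / mL) for 4 h at room temperature, then cultured overnight at 37 C. Thallium flux was read with FluxOr dye. Rate constants were normalized to DMSO controls.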
p53 reactivator = re-activators of mutant p53 | H1299 p53-A138V BP100-luciferase reporter, luminescence, 24 h | Potency, µM (series often up to 92.2 µM), hits mostly activators | 320,000 tested, 0.063% active; further: nearly all actives have a fitted effect of over 45% in size
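p53-null H1299 cells stably carrying temperature-sensitive p53-A138V and a BP100-luciferase reporter were pinned with compounds (4-point, 1:5 series) and held 24 hrs at 37 deg C. Luminescence was read 10 min after detection reagent.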
uPA surface inh = cell surface uPA generation inhibition | cell surface uPA generation assay, qHTS | 330,000 tested, 0.31% active | Potency, µM (doses to about 38.3 µM), usual class: inhibitors; active means well fitted inhibition curve with a large enough effect; inconclusive means small, poorly fitted or top-dose-only effect; inactive means no such curve, though single readings can be large or run the other way; tested in mouse RAW 264.7 cells; further: nearly all actives have a fitted effect of over 55% in size
KCNH2 3.1 block = KCNH2 3.1 (human) potassium channel inhibition | 340,000 tested, 0.95% active | activity change, % (tested at about 1.8 µM) | AID 720553 | U2OS KCNH2 3.1, thallium flux FluxOr; stronger effect = lower value;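 active means maximum activity change below -70%; inconclusive means maximum activity change from -70% to -50%; inactive means maximum activity change above -50%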;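 further: thallium influx rate constant from kinetic fluorescence after stimulation buffer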
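Normalized rate constant (relative to positive and negative DMSO controls) derived from a 2 min kinetic fluorescence read after stimulation; U2OS cells expressing the 3.1 isoform via virus at 1.77 x 10^8 /mL.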
ASM inhibitor = blocks human secretory acid sphingomyelinase | AID 504937 | Potency, µM (highest dose often 57.5 µM), actives largely listed as inhibitors | 340,000 tested, 0.006% active | placental ASM, HMU-PC fluorogenic substrate, 60 min
Target sequence (P17405 47-631 limits assumed): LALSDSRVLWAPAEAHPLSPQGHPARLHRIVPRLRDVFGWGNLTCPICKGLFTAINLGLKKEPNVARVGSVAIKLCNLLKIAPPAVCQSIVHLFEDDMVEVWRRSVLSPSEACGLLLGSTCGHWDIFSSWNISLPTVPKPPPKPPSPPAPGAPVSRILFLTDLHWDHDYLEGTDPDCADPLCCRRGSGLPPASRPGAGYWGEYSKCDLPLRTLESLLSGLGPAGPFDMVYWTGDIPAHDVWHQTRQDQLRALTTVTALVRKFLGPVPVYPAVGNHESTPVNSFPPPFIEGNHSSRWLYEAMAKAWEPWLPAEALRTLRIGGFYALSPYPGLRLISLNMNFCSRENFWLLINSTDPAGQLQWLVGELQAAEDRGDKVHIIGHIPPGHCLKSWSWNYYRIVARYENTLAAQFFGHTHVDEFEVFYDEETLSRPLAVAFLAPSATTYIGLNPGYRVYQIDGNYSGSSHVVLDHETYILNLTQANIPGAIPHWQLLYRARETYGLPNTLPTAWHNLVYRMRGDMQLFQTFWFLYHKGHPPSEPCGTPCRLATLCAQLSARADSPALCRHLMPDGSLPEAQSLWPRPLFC
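qHTS format. ASM enzyme prepared from human placenta hydrolyses the fluorogenic substrate HMU-PC0 (9 uM final) over 60 min at 37 °C after a 10 min compound preincubation.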
Mm-Cpn inhibitor = inhibitors of Methanococcus maripaludis chaperonin TRiC (MmCpn). purified Mm-Cpn ATPase, ADP Transcreener TR-FRET. AID 504842. 330,000 tested, 0.031% active. Potency, µM (top dose mostly 76.9 µM), hits mostly inhibitors; further: nearly all actives have a fitted effect of over 80% in size
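Eu-cryptate anti-ADP/ADP-d2 competition gives a ratio inversely related to ADP. Enzyme at 25 nM was pre-exposed to compound for 10 min, then given 10 uM ATP for 30 min, 37°C throughout.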
Of the large screens only hits and unclear results are named; the others gave an inactive call. A selection: hits, their analogues and other compounds. The true share with any hit is near 1.4%. Unless noted, the call rests on the fitted dose curve; in most records, active means well fitted curve in the direction sought with a large enough effect; inconclusive means small, poorly fitted or top-dose-only effect, or another doubt; inactive means no such curve, though single readings can be large; an effect the other way counts as inactive or inconclusive.

COc1ccc(C)cc1NC(=O)Cc1csc(NC(=O)Nc2ccccc2OC)n1	none (no result: p53 reactivator, uPA surface inh, ASM inhibitor, Mm-Cpn inhibitor)
Cc1ccc(C#N)c(SCC(=O)Nc2nccs2)n1	uPA surface inh 6.31µM
CSc1ccc(/C=C(/NC(=O)c2ccccc2)C(=O)NCCCn2ccnc2)cc1	KCNH2 3.1 block inconclusive
CC(NNC(=S)N1CCN(c2ccccn2)CC1)c1nccc2ccccc12 (stereo not given)	none (no result: p53 reactivator, Mm-Cpn inhibitor)
N#Cc1cccc(C(Br)S(=O)(=O)c2ccccc2)c1 (stereo not given)	none (no result: p53 reactivator, uPA surface inh, ASM inhibitor, Mm-Cpn inhibitor)
Cc1cccc(NC(=O)c2cnc3ccccn3c2=O)c1	uPA surface inh inconclusive
COc1cccc(CC2(CO)CCCN(Cc3c(C)cc(C)cc3-n3cccn3)C2)c1 (stereo not given)	KCNH2 WT inh -124.0, uPA surface inh inconclusive, KCNH2 3.1 block -101.6
O=C(Nc1ccc(Br)cc1)/C(=C/c1cccc([N+](=O)[O-])c1)NC(=O)C1CCCCC1	KCNH2 WT inh -97, KCNH2 3.1 block -90
COc1c(OC(C)=O)ccc(/C=C/c2ccc3cccc(OC)c3n2)c1[N+](=O)[O-]	p53 reactivator inconclusive
Cc1ccc(S(=O)(=O)N2CCN(C(=O)CCc3c[nH]c4ccccc34)CC2)cc1	none
COc1cccc(NC(=O)Nc2nc(-c3ccc(OC)c(OC)c3)cs2)c1	none
O=C(COc1cccc(C(F)(F)F)c1)NCC(c1cccs1)N1CCOCC1 (stereo not given)	none
Brc1ccc(-c2nc3ccccc3s2)s1	p53 reactivator inconclusive, Mm-Cpn inhibitor 39.8µM
COc1ccc(CNC(=O)CSc2nc(SC)ns2)cc1	none (no result: p53 reactivator)
COc1ccc(/C=C2/CSC/C(=C/c3ccc(OC)c(OC)c3)C2=O)cc1OC	none (no result: p53 reactivator, Mm-Cpn inhibitor)
N#CC1(c2ccc(NC(=O)c3ccccc3)cc2)CCCC1	none (no result: KCNH2 WT inh, uPA surface inh, KCNH2 3.1 block, ASM inhibitor)
COc1cc(OC)c(/C=C2\C(=O)Nc3ccccc32)c(OC)c1	uPA surface inh 7.94µM
Cc1ccc(NC(=S)NCCN(C2CCCCC2)C2CCCC2)cc1	KCNH2 3.1 block -73
O=C(COc1ccc(Cl)cc1Cl)N/N=C/c1ccc(OC2OC(CO)C(O)C(O)C2O)cc1 (stereo not given)	KCNH2 WT inh -151.3, uPA surface inh inconclusive, KCNH2 3.1 block -156.6
Cc1cc(C(c2nnnn2Cc2ccccc2)N2CCOCC2)c(C)n1-c1ccc2c(c1)OCO2 (stereo not given)	p53 reactivator 32µM, uPA surface inh inconclusive
Clc1ccc(CSc2snnc2-c2ccccc2)c(Cl)c1	p53 reactivator 40µM
CCn1nnnc1SCC(=O)Nc1ccc2c(c1)OCCO2	p53 reactivator 10µM
O=C1CC(N(CCc2ccccc2)C(=S)Nc2ccccc2)C(=O)N1c1ccc(F)cc1 (stereo not given)	uPA surface inh inconclusive, KCNH2 3.1 block -79.8
CCCCOc1ccc(C(=O)Nc2ccc(OCC(=O)N3CCOCC3)cc2)cc1	uPA surface inh 7.1µM
COc1cc(C(=O)COC(=O)c2ccc3c(c2)OCCO3)cc(OC)c1OC	none (no result: p53 reactivator, uPA surface inh, ASM inhibitor, Mm-Cpn inhibitor)
COc1ccc(-n2nc(C(=O)NCC(=O)NCCC3=CCCCC3)c3ccccc3c2=O)cc1OC	none
O=C(NCc1ccc(C(F)(F)F)cc1)C1CC(c2ccccc2C(F)(F)F)=NO1 (stereo not given)	none
Cc1cc(Nc2ccc(Cl)cc2)nc(NCc2ccccc2)n1	KCNH2 3.1 block -78, ASM inhibitor inconclusive
CCC1=NN(C(=O)c2ccccc2O)C(O)(c2ccccc2)C1 (stereo not given)	uPA surface inh 11µM
CC(=O)NCCC(=O)Nc1cc(S(=O)(=O)N2CCOCC2)ccc1Oc1ccccc1	KCNH2 WT inh -74
COc1ccccc1-c1sc2cc3c(cc2c1C#CC1(O)CCCCC1)OCO3	Mm-Cpn inhibitor inconclusive
COc1ccccc1C(=O)N/C(=C/c1ccc(Br)cc1)C(=O)NCCCn1ccnc1	KCNH2 WT inh -125, KCNH2 3.1 block -99
COCCCN=C1NN=C(c2cc(C)n(-c3ccccc3F)c2C)CS1	uPA surface inh 6.3µM
COc1cc2c(cc1OC)C(C)N(C(=O)c1c(C)noc1C)CC2 (stereo not given)	uPA surface inh 5µM, KCNH2 3.1 block inconclusive
OC(COc1ccccc1)CN(Cc1ccccc1)CC(O)COc1ccccc1 (stereo not given)	none
O=C(CN1CCN(Cc2ccccc2)CC1)Nc1ccc(Br)cc1	KCNH2 3.1 block -84.5
Cc1ccc(S(=O)(=O)NCc2ccccc2)cc1C(=O)N1CCCC(C(F)(F)F)C1 (stereo not given)	none
CC(C)(C)S(=O)N1Cc2cc(CO)ccc2[C@H]1CCO (stereo not given in full)	none (no result: p53 reactivator, uPA surface inh, ASM inhibitor, Mm-Cpn inhibitor)
Cc1ccc(OCC(=O)N2CCC3(CC2)CC(=O)c2ccccc2O3)cc1	none
COC(=O)c1ccc(CNC(=O)C(Cc2ccccc2)NC(=O)c2ccccc2)cc1 (stereo not given)	none (no result: p53 reactivator, uPA surface inh, ASM inhibitor, Mm-Cpn inhibitor)
Cc1cccc2sc(NNC(=O)c3ccc(S(=O)(=O)N4CCCC(C)C4)cc3)nc12 (stereo not given)	p53 reactivator inconclusive, uPA surface inh 8.9µM
CN1CCN(CC(O)c2ccccc2)CC1 (stereo not given)	none (no result: KCNH2 WT inh, uPA surface inh, KCNH2 3.1 block, ASM inhibitor)
CNC(=O)C(C)NS(=O)(=O)c1ccc(F)cc1 (stereo not given)	KCNH2 WT inh -91.3 (no result: uPA surface inh)
CCn1c(O)c(/C=C/C=C/C=Nc2ccccc2)sc1=S	KCNH2 WT inh -226, KCNH2 3.1 block -184
CSCCC(NC(=O)COc1ccccc1)C(=O)NCC(C)(C)N1CCOCC1 (stereo not given)	none (no result: p53 reactivator, uPA surface inh, ASM inhibitor, Mm-Cpn inhibitor)
Cc1cc(C)cc(NC(=O)CSc2nc(=O)n3cc(C)ccc3n2)c1	none
COc1ccc2c(c1)C(=O)N1[C@H]3c4cc(OC)ccc4OC[C@@H]3[C@H](c3ccccc3)[C@]1(C)C(=O)N2	uPA surface inh inconclusive
NC(=O)c1c(NC(=O)CN2CCN(S(=O)(=O)c3ccccc3)CC2)sc2c1CCC2	none
CN1CCC(=C(c2ccccc2)c2ccc(Br)cc2)CC1	KCNH2 3.1 block -96.8 (no result: p53 reactivator, Mm-Cpn inhibitor)
CCCN1CCC(=O)N([C@H](CSc2ccc(C)cc2)Cc2ccccc2)CC1	KCNH2 3.1 block -101
COc1ccc(NS(=O)(=O)c2cc3c4c(c2)CCN4C(=O)CC3)c(OC)c1	none
Nc1ccc(Sc2nc3ccccc3[nH]2)cc1	KCNH2 WT inh -84
C(=C\c1ccccc1)/C=N/Nc1nc2ccccc2[nH]1	p53 reactivator 8.9µM, uPA surface inh 4µM
O=C(CCC1CCCCC1)NCCN1C2=NC[C@@H](Cc3ccccc3)N2C[C@H]1Cc1ccc(O)cc1	KCNH2 WT inh -116.4, KCNH2 3.1 block -98.7 (no result: Mm-Cpn inhibitor)
COCCCNC(=O)CSc1nc2cc(C(=O)NCCOC)ccc2c(=O)n1Cc1ccc2c(c1)OCO2	none
CC(Sc1nncn1C)C(=O)Nc1ccc(N2CCCCC2)cc1 (stereo not given)	p53 reactivator inconclusive
CC(NC(=O)C(=O)N1CCOCC1)C(c1cccs1)N1CCN(c2ccccc2F)CC1 (stereo not given)	KCNH2 3.1 block -122.2
OC1CC2CCC(C1)N2CCCN1c2ccccc2Sc2ccc(Cl)cc21 (stereo not given)	none (no result: p53 reactivator, Mm-Cpn inhibitor)
CC(NC(=O)C(=O)N1CCCCC1)C(c1cccs1)N1CCN(c2ccccc2F)CC1 (stereo not given)	none
